# Test results as given in PubChem BioAssay (NCI).
# Compounds without any hit were thinned out: in the full panel of roughly 83,000, 20% have a hit.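 Each cell line was grown in a 96-well plate and treated with one concentration of compound for 48 hours. Values below 10 were considered active.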 A number with no mark means an inactive call. Calls of active or inactive are those of the source.
# System: LOX IMVI melanoma
# Assay: NCI-60 one-dose screen, 48 h (100 = growth as untreated, 0 = no growth, -100 = all killed)
# Settings: 10 µM unless noted
# Method: Growth inhibition of the LOX IMVI human tumor cell line is measured as a screen for anti-cancer activity. Cells are grown in 96 well plates and exposed to the test compound for 48 hours. Compounds are tested at a single concentration, which is 10^-5 M for most compounds. The reported endpoint is percent growth (GI% or GIPRCNT), where numbers from 0 - 100% represent growth inhibition, and numbers from -100% - 0 represent cell death. For example, a value of 40 represents 60% growth inhibition. A value of 0 means no net growth occurred over the course of the experiment. A value of -40 indicates 40% of cells at the beginning of the experiment died by the end of the experiment. A value of -100 means all cells are dead at the end of the experiment.
# NCI-60 Human Tumor Cell Lines Screen was performed using the standard one-dose NCI protocol, which is described in more detail at https://dtp.cancer.gov/discovery_development/nci-60/default.htm.
# Compounds with GIPRCNT values below 10 were considered active. Activity score was based on GIPRCNT using the following formula: […]
# Score is 0 for GIPRCNT values of 100 or above, 50 for GIPRCNT values of 0, and 100 for GIPRCNT values of -100.
row,SMILES,growth
1,Clc1ccc2oc3c(NCCCN4CCOCC4)c4ccccc4nc3c2c1,-53.1% (active)
2,CN(C)CCCOc1c2ccc(Cl)cc2nc2c1oc1ccc(Cl)cc12,-77.2% (active)
3,CC(=O)Oc1ccccc1C(=O)Nc1ccc(C(=O)/C=C/c2cccs2)cc1,100%
4,Nc1cc(-c2c[nH]c3ccc(Cl)cc23)nc2cc(-c3c[nH]c4ccc(Cl)cc34)nn12,-5.92% (active)
5,Nc1cc(-c2c[nH]c3ccccc23)nc2cc(-c3c[nH]c4ccccc34)nn12,-25.2% (active)
6,OC1CCN(CCCOc2c3ccccc3nc3c2oc2ccccc23)CC1,-63.3% (active)
7,CCC/C=C/C=C/C(=O)N[C@@H](Cc1cc(F)cc(F)c1)C(=O)N[C@@H]1C(=O)N2CCC[C@H]2C(=O)N2CCCC[C@H]2C(=O)N[C@@H](C)C(=O)N2C[C@H](C)C[C@H]2C(=O)O[C@H]1C,-25.3% (active)
8,CCN1CCN(/C(=N\c2sc(-c3ccccc3)nc2-c2ccccc2)c2ccccc2)CC1,80.1%
9,CC(=O)Oc1ccccc1C(=O)Nc1ccc(C(=O)/C=C/c2ccncc2)cc1,-73.6% (active)
10,O=C(CSc1nc2sc3c(c2c(=O)n1-c1ccc(Cl)cc1)CCCC3)NNC(=O)Nc1ccc(Cl)c(C(F)(F)F)c1,1.34% (active)
11,Clc1ccc(-c2cn3cc(Cc4ccc(Cl)c(Cl)c4)sc3n2)cc1,53.1%
12,O=C1Nc2ccc(Cl)cc2/C1=C/c1ccc(OCC(=O)c2ccc(Br)cc2)cc1,108%
13,O=C(CN1CCOCC1)NNc1ncnc2ccccc12,9.78% (active)
14,CN(C)CCCOc1c2ccccc2nc2c1oc1ccc(Cl)cc12,-85.1% (active)
15,COc1cc2cc(Oc3ccc(NC(=O)c4cccc(C(F)(F)F)c4)cc3)c(C)nc2cc1OCCN1CCCCC1,-93.6% (active)
16,Fc1ccc(-c2cc3nc(C(Cl)Cl)nc(-c4ccc(Cl)cc4)n3n2)cc1,70.9%
17,COc1ccc(-c2nc3ccc(-c4nnc(SCC(=O)Nc5ccc(C(C)=O)cc5)o4)cc3[nH]2)cc1,108%
18,C/C(=N/NC(N)=S)c1ccc(Nc2nc(SCC(C)C)nc(-c3ccc(F)cc3)c2C#N)cc1,-20% (active)
19,Cc1cccc(/C=C/c2nn3c(-c4ccco4)nnc3s2)c1,98.1%
20,Cc1cccc2sc(/N=C(\N)C(Cl)(Cl)Cl)nc12,113%

row,SMILES,growth
1,Clc1ccc2oc3c(NCCCn4ccnc4)c4ccccc4nc3c2c1,-72.1% (active)
2,c1ccc2c(NCCCN3CCOCC3)c3oc4ccccc4c3nc2c1,-38.6% (active)
3,COc1ccc(N/N=C/c2c(-c3ccc(S(C)(=O)=O)cc3)nc3ccccn23)cc1,16.6%
4,Clc1ccc2c(NCCCN3CCOCC3)c3oc4ccc(Cl)cc4c3nc2c1,-82.8% (active)
5,CN1CCN(Cc2ccc(NC(=O)c3cncc(C#Cc4cnc5[nH]ncc5c4)c3)cc2C(F)(F)F)CC1,2.34% (active)
6,Cn1cc(-c2cc(N)n3nc(-c4cn(C)c5ccc(Br)cc45)cc3n2)c2cc(Br)ccc21,6.31% (active)
7,C=CCSc1ccc2c(c1)C(N1CCNCC1)=Nc1ccccc1O2,51.5% [8.25 µM]
8,CS(=O)(=O)c1ccc(-c2nc3ccccn3c2C=Nc2ccc(Cl)cc2)cc1,-59.2% (active)
9,Cc1nc(-c2cc3ccccc3oc2=O)ccc1C(=O)/C=C/c1ccc(N2CCOCC2)cc1,31.3%
10,CN(C)CCCNc1c2ccc(Cl)cc2nc2c1oc1ccc(Cl)cc12,-93.7% (active)
11,O=C1Nc2cc(Cl)ccc2/C1=C\c1ccc(OCc2ccc([N+](=O)[O-])cc2)cc1,65.8%
12,CCCC(=O)NC(c1ccc2c(c1)OC(F)(F)O2)c1cc(C)c2cccnc2c1O (stereo not given),21.1%
13,C[C@@H]1CN(c2ccc3ncc(C#Cc4cncc(C(=O)Nc5ccc(CN6CCN(C)CC6)c(C(F)(F)F)c5)c4)n3n2)C[C@H](C)O1,-87.7% (active)
14,O=C1Nc2ccccc2Oc2ccc(S(=O)(=O)CC3CO3)cc21 (stereo not given),29.5%
15,Clc1ccc2c(NCCCN3CCOCC3)c3oc4ccccc4c3nc2c1,17.3%
16,c1ccc(CNc2ncnc3ccc(-c4cnc5[nH]ncc5c4)cc23)cc1,52.7%
17,CN(C)CCCNc1c2ccccc2nc2c1oc1ccc(Cl)cc12,-86.5% (active)
18,CCCSc1nc(Nc2ccc(/C(C)=N\NC(N)=S)cc2)c(C#N)c(-c2ccc(OC)cc2)n1,68%
19,COc1cc(-c2ccc3ncnc(NC(C)c4ccccc4)c3c2)cnc1OC (stereo not given),34.4%
20,COc1ccc(-c2csc(N/N=C/c3c(-c4ccc(S(C)(=O)=O)cc4)nc4ccccn34)n2)cc1,126%
